High-throughput results as filed in PubChem.
An excerpt weighted towards active compounds, which were near 13% of everything screened.
USP8 inh: blocks human USP8 ubiquitin-rhodamine cleavage; P40818; purified USP8, Ub-rhodamine cleavage fluorescence, 30 min; inhibition, % at 20 µM; hit rate 4.2% among 47,000
USP28 inh: blocks human USP28 ubiquitin-rhodamine cleavage. Q96RU2. purified USP28, Ub-rhodamine cleavage fluorescence, 30 min. inhibition, % at 25 µM. hit rate 3% among 47,000. AID 1645857
Target sequence (Q96RU2 whole entry, looked up): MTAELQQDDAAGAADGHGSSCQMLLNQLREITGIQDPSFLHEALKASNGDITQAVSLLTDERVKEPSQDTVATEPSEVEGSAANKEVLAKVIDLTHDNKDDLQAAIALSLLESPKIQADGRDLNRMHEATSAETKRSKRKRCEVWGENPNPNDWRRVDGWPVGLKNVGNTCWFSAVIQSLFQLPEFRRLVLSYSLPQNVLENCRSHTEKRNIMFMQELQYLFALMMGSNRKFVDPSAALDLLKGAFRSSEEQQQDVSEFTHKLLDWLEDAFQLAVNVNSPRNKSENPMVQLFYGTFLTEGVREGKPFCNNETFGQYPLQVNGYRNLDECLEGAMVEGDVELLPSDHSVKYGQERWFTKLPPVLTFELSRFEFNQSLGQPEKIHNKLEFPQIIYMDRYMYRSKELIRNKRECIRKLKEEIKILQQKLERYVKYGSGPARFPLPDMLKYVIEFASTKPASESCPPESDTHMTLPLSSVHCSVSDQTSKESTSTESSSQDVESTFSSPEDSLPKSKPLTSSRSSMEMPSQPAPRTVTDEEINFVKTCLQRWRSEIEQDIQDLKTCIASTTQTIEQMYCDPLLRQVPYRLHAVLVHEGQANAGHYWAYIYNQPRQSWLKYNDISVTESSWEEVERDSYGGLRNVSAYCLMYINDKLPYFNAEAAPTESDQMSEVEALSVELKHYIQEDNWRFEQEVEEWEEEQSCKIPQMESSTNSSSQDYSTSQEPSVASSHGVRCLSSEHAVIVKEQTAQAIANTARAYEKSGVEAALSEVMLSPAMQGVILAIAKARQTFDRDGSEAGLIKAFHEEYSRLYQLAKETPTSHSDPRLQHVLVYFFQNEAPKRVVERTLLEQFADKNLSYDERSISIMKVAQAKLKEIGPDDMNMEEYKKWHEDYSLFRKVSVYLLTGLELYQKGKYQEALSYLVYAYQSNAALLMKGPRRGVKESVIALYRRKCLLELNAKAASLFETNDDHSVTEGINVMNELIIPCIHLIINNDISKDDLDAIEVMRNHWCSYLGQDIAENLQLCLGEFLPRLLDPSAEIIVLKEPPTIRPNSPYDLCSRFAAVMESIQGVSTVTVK
USP30 inh: inhibitors of human USP30 deubiquitinase; Q70CQ3; purified USP30, Ub-rhodamine cleavage fluorescence; inhibition, % at 25 µM; hit rate 5.3% among 47,000
USP17 block: human USP17-like deubiquitinase inhibition | A8MUK1 | inhibition, % at 50 µM | hit rate 6.5% among 47,000 | purified USP17, Ub-rhodamine cleavage fluorescence, 3 h
Numbers without * were called inactive; . = no result shown. Rule as the data show it: active = inhibition above about 30%; inactive = the rest.

SMILES	USP8 inh	USP28 inh	USP30 inh	USP17 block
O=c1c2nnn(Cc3ccccc3)c2ncn1Cc1nc(-c2cccc(Cl)c2)no1	15.2	14.3	35.6*	-6.9
COc1ccc(NC(=O)c2ccc(S(=O)(=O)N3CCCCC3C)cc2)c(OC)c1 (stereo unspecified)	-17.8	5.7	9.1	-1.6
Cc1ccc(-n2c(-c3cccs3)cn3c4c(=O)n(C)c(=O)n(C)c4nc23)cc1	5.9	-3.7	-2.4	35.9*
Cc1ccc(Cn2c(=O)c3ccccc3n3c(CCC(=O)N4CCN(C(=O)c5ccco5)CC4)nnc23)cc1	-0.4	7.0	16.8	42.5*
COc1cccc(CC(=O)N2C3CCC4(CC3)OC(=O)N(C)CC24)c1 (stereo unspecified)	1.4	-1.0	2.9	-0.6
O=C(Nc1nc2c(s1)COCC2)c1cc(-c2ccco2)[nH]n1	86.0*	64.0*	-21.7	72.9*
COc1ccc(/C=C/C(=O)Nc2cccc(S(=O)(=O)Nc3ccccc3Cl)c2)c(OC)c1	65.6*	52.2*	68.6*	7.3
CC(NC(=O)c1ccc2ccccc2n1)c1ccccc1 (stereo unspecified)	14.6	22.5	44.0*	18.5
Cc1ccc(N2CCN(C3=NC(C(=O)Nc4ccccc4)CC(=O)N3)CC2)cc1 (stereo unspecified)	38.7*	12.0	27.6	20.2
Cc1cc(C)n(CCC(=O)N2CC=C(n3c(C)nc(=O)c4ccccc43)CC2)n1	-7.1	-39.3	-91.6	-29.9
CC(Oc1ccc(Cl)cc1)C(=O)OCC(=O)Nc1ccc2[nH]c(=O)[nH]c2c1 (stereo unspecified)	-74.6	6.3	-17.3	22.7
Cc1nnc(-c2ccc3ccn(CC(=O)N4CCN(c5ccccc5)CC4)c3c2)o1	96.4*	23.9	49.9*	93.2*
Cc1cc(C)n2cnc(C#N)c2n1	11.8	-2.2	7.0	3.3
COc1c(C(CC(C)C)OC(C)=O)ccc(Oc2c(O)cc(C)cc2C=O)c1C(=O)O (stereo unspecified)	-4.7	23.0	-20.6	35.1*
COc1ccc(NC(=O)CSc2nc3ccccc3c3nc(C)nn23)cc1	-0.2	11.7	13.8	16.6
O=C1COc2ccc(C(=O)COC(=O)CCc3nc4ccccc4s3)cc2N1	2.8	32.4*	30.0*	48.1*
COc1cccc(NC(=O)c2ccc(=O)n(Cc3ccc(F)cc3)c2)c1	9.8	11.9	14.5	0.6
Cn1nc(-c2nc(Cc3ccccc3)no2)c2c1CCN(C(=O)C1(c3ccccc3)CC1)C2	-47.3	0.2	-2.6	-7.7
COc1ccc(NS(=O)(=O)c2cc(NC(=O)/C=C/c3ccco3)ccc2N2CCCC2)cc1	76.2*	57.2*	55.4*	75.4*
COc1c2nc3ccccc3oc-2cc(=O)c1OC	57.8*	6.6	-12.9	70.9*
CCc1ccc2ncc(S(=O)(=O)c3ccccc3)c(N3CCCC3)c2c1	36.5*	-5.0	-39.9	1.7
CN(C(=O)COC(=O)c1cc(Cl)cc(Cl)c1N)C1CCCCC1	-83.8	4.5	6.8	-22.8
CCOC(=O)c1[nH]c(C)c(CN(Cc2ccco2)C(=O)c2ccccc2C)c1C	-11.6	5.8	-5.8	9.8
CC(NS(=O)(=O)c1cccc(Cl)c1)C(=O)O (stereo unspecified)	-0.1	1.0	30.3*	-0.4
COc1ccc(-c2oc3ncnc(NCc4ccco4)c3c2-c2ccc(OC)cc2)cc1	22.7	9.6	13.7	30.3*
SMILES	USP8 inh	USP28 inh	USP30 inh	USP17 block
Cc1ccc(Sc2ccc(C#N)cc2NC(=O)c2ccccc2C)cc1	5.7	1.6	40.9*	-4.3
COc1ccc(N=c2oc3ccccc3cc2C(=O)Nc2ccncc2)cc1OC	8.4	4.3	16.1	9.9
COc1cccc(CN(C)C(=O)CC(c2ccccc2)c2ccccc2)c1	21.8	24.9	40.9*	.
O=C(COc1cccc(N2CCCC2=O)c1)NCc1ccc2c(c1)OCO2	7.2	6.6	3.7	4.2
CCN1CCN(S(=O)(=O)c2c(C)[nH]c(C)c2-c2nnc(C3CCC3)o2)CC1	6.7	8.2	0.0	6.3
Brc1ccc(Sc2cnns2)cc1	15.8	37.8*	28.5	18.4
CCOc1ccc2c(c1)c(=O)c(C(=O)c1ccc(F)cc1)cn2CC(=O)Nc1ccccc1	38.1*	-1.4	0.0	4.1
COc1ccc(-c2nnc(SCC(=O)Nc3ccc(C)cc3)n2C2CCCCC2)cc1OC	9.0	15.4	48.3*	33.8*
Cc1nc(-c2ccccc2C(=O)O)cc(C2CCN(C(=O)C(C)(C)C)C2)n1 (stereo unspecified)	-22.1	-1.7	-86.0	-11.0
O=C(Cn1cnc2sccc2c1=O)N1CCc2ccccc21	-18.2	18.8	-25.6	26.9
CC(C)c1ccc(NC(=O)c2cc(-c3cccnc3)n[nH]2)cc1	97.4*	36.8*	46.3*	-0.9
CCC1Cc2c(nc(N)c3c(N)nc(N4CCCCC4)c(C#N)c23)O1 (stereo unspecified)	76.7*	-29.3	-223.5	23.7
